Laboratory results reported in PubChem BioAssay AID893 (National Center for Advancing Translational Sciences (NCATS), 2007).
About 5,700 (7.6%) of roughly 75,000 compounds were called active. Another 7% or so got no clear call; they are omitted. This excerpt belongs to a sample that is enriched for actives. A number with no mark means an inactive call. Calls follow the shape of the dose curve; as a rule, active = well fitted inhibition curve with a large enough effect; inconclusive = small, poorly fitted or top-dose-only effect; inactive = no such curve, though single readings can be large or run the other way.

molecular target: 3-hydroxyacyl-CoA dehydrogenase type-2 (Homo sapiens) (UniProt Q99714); assay: qHTS Assay for Inhibitors of HSD17B4, hydroxysteroid (17-beta) dehydrogenase 4; settings: recombinant HSD17B10, NADH fluorescence kinetic; series mostly up to 57.1 µM; activity change, negative = inhibition: at the top concentration;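 also: the protocol describes HADH2 (HSD17B10) and not the HSD17B4 of the title; nearly all actives have a fitted effect of over 70% in size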
Procedure, shortened: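 20 nM HADH2, pH 9.0 Tris/Tween; cpd preinc 15 min RT; start w/ 1 mM NAD+ + 90 uM b-hydroxybutyryl-CoA; kinetic fluor ex360/em450 q30s x 4 min; delta last-first.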
% is scaled to controls: 0 for no effect and ±100 for the full control effect; potency is read from the fitted curve at half-maximal effect.

| Compound | activity change, negative = inhibition | Potency |
| --- | --- | --- |
| CC(C)CC1(C(=O)NCc2ccccn2)C=CCN1C(=O)c1ccccc1 (stereo unspecified) | 4.19% |  |
| COc1ccc(NC(=O)c2cccc(NC(=O)c3ccco3)c2)c(OC)c1 | 2.18% |  |
| COc1ccccc1-c1nnc(SCC(=O)Nc2ccccc2)o1 | -19.6% |  |
| CCC(=NC1CC(C)(C)NC(C)(C)C1)C1=C(O)CC(C)(C)CC1=O | 5.65% |  |
| COc1cc(C(O)c2nc3ccccc3n2C)cc(OC)c1OC (stereo unspecified) | 9.03% |  |
| O=C(CC1Nc2ccccc2NC1=O)Nc1ccccc1 (stereo unspecified) |  | 25.1 µM (active) |
| CO[C@H]1COC(=O)[C@@H](OCc2ccccc2)/C=C\[C@H](C)[C@@H](OC)COC(=O)[C@H](OCc2ccccc2)/C=C\[C@@H]1C | -0.999% [at 11.4 µM] |  |
| CCOC(=O)CSc1nccc(N(C)C)c1C#N | -0.126% |  |
| Cn1cccc1C(=O)Nc1nccs1 | 1.39% |  |
| O=C(CCN1C(=O)c2ccncc2C1=O)Nc1ccc2c(c1)OCCO2 | 8.58% |  |
| CCOc1ccc(NC(=O)Nc2cc(C)ccc2OC)cc1 | -1.13% |  |
| COCCn1c(C)cc(C(=O)CSc2ncnc3sc4c(c23)CCC4)c1C | -17.9% |  |
| COCCCNC(=O)c1ccc2c(c1)ncn2-c1ccccc1OC | -20.2% |  |
| C=CCn1c(COc2ccccc2)nnc1SCC(=O)NCC(=O)OCC | 0.839% |  |
| CC1OC2C(OC1C)N(S(C)(=O)=O)CCN2S(C)(=O)=O (stereo unspecified) | -1.39% |  |
| CCCn1c(-c2ccc(F)cc2)nc2c(NCC3CCCN3CC)nc(C)nc21 (stereo unspecified) |  | 31.6 µM (active) |
| Cc1nc2ccccc2c(=O)n1CCCn1ccnc1 | 2.75% |  |
| COC(=O)c1ccc(NC(=O)CSc2nnc(-c3ccncc3)n2C)cc1 | 3.29% |  |
| Cn1c(COc2ccc(Cl)cc2)nc2ccccc2c1=O | -28.2% |  |
| Cn1nnc2cc(C(=O)NCCC3=CCCCC3)ccc21 | -1.07% |  |
| C=CCSc1nc2ccccc2[nH]1 | -0.152% |  |
| CCC1(C)CC(=O)NC1=O (stereo unspecified) | -1.08% |  |
| CCOc1ccc2cc(C#N)c(SCC(=O)OC)nc2c1 | -141% |  |

| Compound | activity change, negative = inhibition | Potency |
| --- | --- | --- |
| COc1ccc(C2CC(c3ccccc3)Nc3ncnn32)cc1 (stereo unspecified) | 1.31% |  |
| COc1ccc(-c2nc(CS(=O)CC(=O)NCc3cccnc3)c(C)o2)cc1OC (stereo unspecified) |  | 25.1 µM (active) |
| CCCNC(=O)OC[C@@H]1O[C@H](c2ccccc2)C=C[C@@H]1Oc1ccc(OC)cc1 | -0.586% [at 11.4 µM] |  |
| Cn1c2c(c(=O)n(C)c1=O)C1c3ccccc3OCC1C(C)(C)O2 (stereo unspecified) | 0.573% |  |
| Cc1ccc(S(=O)(=O)N2CCC(C(=O)OCC(=O)N3CC(=O)Nc4ccccc43)CC2)cc1 | 9.91% |  |
| Cc1ccsc1-c1nc(CSCC(=O)NCCN2CCCC2)c(C)o1 |  | 31.6 µM (active) |
| Cn1nc(-c2ccc(Cl)cc2)c2cc(C(=O)NCc3ccco3)sc21 |  | 31.6 µM (active) |
| Cc1ccc(-n2ncc3c2ncn2nc(-c4ccco4)nc32)c(C)c1 |  | 25.1 µM (active) |
| O=C(CC1NCCNC1=O)Nc1ccc(Oc2ccccc2)cc1 (stereo unspecified) | 0.426% |  |
| O=C(c1ccc(F)cc1)C1CCN(CCCCc2ccccc2)CC1 | -9.73% |  |
| COc1ccc(C(=O)N2CCC3(CC2)CCN(c2ccccn2)CC3)cc1 |  | 25.1 µM (active) |
| COc1ccc(N)c(C)c1 | -1.56% |  |
| Cc1cc(C)cc(N(C(C)C(=O)Nc2c(C)n(C)n(-c3ccccc3)c2=O)S(C)(=O)=O)c1 (stereo unspecified) | 9.82% |  |
| Cc1ccc(OCc2nc(C#N)c(N3CCCC3)o2)cc1 | -5.17% |  |
| CCOC(=O)N/N=C1/C[C@@H](O)[C@@H](O)[C@@H]2[C@@H]3C(=O)N(CC)C(=O)[C@H]3CC[C@H]12 | 7.25% [at 11.4 µM] |  |
| COc1ccc2[nH]c3ccc(OC)cc3c2c1 |  | 25.1 µM (active) |
| O=C(CCn1c(=S)[nH]c2ccccc2c1=O)NCCCN1CCCC1=O | -0.655% |  |
| COC(=O)[C@H]1C[C@@H]1[C@H](NC(=O)Oc1ccc(F)cc1)c1ccccc1 | -6.57% |  |
| N#Cc1c(NC(=O)CCCN2C(=O)c3ccccc3C2=O)oc(-c2ccccc2)c1-c1ccccc1 | 5.71% |  |
| CCN1CCN(Cc2nc3c(c(=O)n(C)c(=O)n3C)n2CC(=O)c2ccccc2)CC1 |  | 25.1 µM (active) |
| Cc1cccc(N2CCN(S(=O)(=O)c3ccc4c(c3)c(=O)n(C)c(=O)n4C)CC2C)c1 (stereo unspecified) | 1.18% |  |
| Cc1c2c(nc3ccccc13)-c1cccc(=O)n1C2 |  | 7.94 µM (active) |
| CCOC(=O)CSc1nnc(CNc2ccc(F)cc2)o1 | -11.8% |  |

| Compound | activity change, negative = inhibition | Potency |
| --- | --- | --- |
| CCCC(Cl)CCCC(Cl)CCC(Cl)CCC(Cl)CCC(Cl)CCCC(Cl)CCC (stereo unspecified) | -1.3% |  |
| O=C(CCN1C(=O)c2ccccc2C1=O)NCCN1CCOCC1 | 2.59% |  |
| Cc1ncn(C23CC4CC(CC(O)(C4)C2)C3)n1 | 12.4% |  |
| CCOc1ccc2[nH]c(=O)c(CN(CCCO)C(C)=O)cc2c1 |  | 31.6 µM (active) |
| CC1CCCCC1NC(=O)CCS(=O)(=O)c1cccc2nonc12 (stereo unspecified) | -8.2% |  |
| CC(=O)OCC(=O)C1CCC2C3CCC4=CC(=O)CC[C@@]4(C)C3CC[C@]12C (stereo partly specified) | 2.78% |  |
| Cc1cc(C(F)(F)F)n2ncc(-c3ccccc3)c2n1 | -6.73% |  |
| COc1ccc(-n2nnc3c(=O)n(CC(=O)OCc4ccccc4)cnc32)cc1 | 1.02% |  |
| CCN(CC(=O)NCc1cccs1)c1nnnn1-c1ccccc1 | 18.2% |  |
| Cc1occc1C(=O)Nc1nnc(C2CCCCC2)s1 | 0.212% |  |
| CCOC(=O)CSc1nnc(CNC(=O)c2ccco2)n1-c1ccc(F)cc1 | -1.04% |  |
| CCOC(=O)c1cnc(SCC(=O)NCc2ccco2)nc1N | -6.87% |  |
| CCOC(=O)CCCNC(=O)CN1C(=O)NC(CCc2ccccc2)C1=O (stereo unspecified) | 5.32% |  |
| CC(C)CCn1c(CN(C)Cc2ccccc2)nc2c1c(=O)n(C)c(=O)n2C |  | inactive |
| O=C(c1cn(-c2ccccc2)nc1-c1cccnc1)N1CCCCC1 | -4.88% |  |
| CCCCCC(=O)Nc1ccc2oc(-c3ccncc3)nc2c1 |  | 31.6 µM (active) |
| CCC(=O)Oc1cccc(C(=O)Nc2ccc(-c3nnc(-c4ccco4)o3)cc2)c1 |  | 20 µM (active) |
| c1coc(-c2nc3nc4ccccc4n3nc2-c2ccco2)c1 | -11.6% |  |
| CN(CCOc1ccc(CC2SC(=O)NC2=O)cc1)c1ccccn1 (stereo unspecified) |  | 31.6 µM (active) |
| O=C(NCCN1C(=O)C2C3C=CC(C3)C2C1=O)Nc1ccccn1 (stereo unspecified) | 1.72% |  |
| COCc1nc2ccccc2n1Cc1ccccc1Br | -7.7% |  |
| CCCCc1cc(=O)oc2cc(C)cc(OCc3nn[nH]n3)c12 |  | 31.6 µM (active) |
| CC(C)c1ccc(NS(=O)(=O)c2cn(C)c(=O)n(C)c2=O)cc1 | -7.68% |  |

| Compound | activity change, negative = inhibition | Potency |
| --- | --- | --- |
| CN(C)CCCn1c2ccccc2c2cnccc21 | 7.17% [at 11.4 µM] |  |
| O=C(CN1CCN(C(=O)c2ccco2)CC1)Nc1ccc(Cl)c(C(F)(F)F)c1 | 7.45% |  |
| O=C(O)C1CCN(c2ncnc3ccc(-c4ccccc4C(F)(F)F)cc23)CC1 | -0.266% |  |
| Cc1ccnc(NC(=O)c2ccc(NC(=O)c3ccco3)cc2)c1 | -8.38% |  |
| CO/N=C(\C(=O)N[C@@H]1C(=O)N2C(C(=O)O)=C(COC(C)=O)CS[C@H]12)c1csc(N)n1 (stereo in doubt) | 3.11% |  |
| N[C@@H](C(=O)O)c1ccc(P(=O)(O)O)cc1 | -11.4% |  |
| c1ccc2cc(OCCN3CCCC3)ccc2c1 | 1.12% |  |
| CCC(C)(C(=O)NC1CCCC1)N(C(=O)CNC(C)=O)c1ccc(C)cc1 (stereo unspecified) | -3.05% |  |
| O=C(CSc1nnc(-c2ccco2)n1-c1ccccc1)NCCc1ccccc1 | -6.42% |  |
| CCC1=C(OC(=O)N(CC)CC)N2C(=O)OC(=NCCc3c[nH]c4ccccc34)[C@]2(C)[C@H]2C1=CC[C@H]1C(=O)N(CC)C(=O)[C@H]12 | -6.72% |  |
| COc1ccc(N2C(=O)c3cccc4cccc(c34)C2=O)nn1 |  | 31.6 µM (active) |
| COc1ccc(-c2nc(CS(=O)CC(=O)NCc3ccccn3)c(C)o2)cc1 (stereo unspecified) | -29.4% |  |
| O=C(O)c1ccc(Cl)c(S(=O)(=O)Nc2ccccc2Cl)c1 |  | inactive |
| C/C=C/C=C/C(=O)O | 7.5% |  |
| CCCC[C@H]1C(=O)N(c2ccccc2)N(c2ccc(O)cc2)C1=O | -15.3% [at 25.6 µM] |  |
| O=C(NCc1ccccc1)[C@H]1C[C@@H]1[C@H](NP(=O)(c1ccccc1)c1ccccc1)c1ccccc1 | 6.99% |  |
| COc1ccccc1N1CCN(C(=O)c2cc3c(-c4ccc(Cl)cc4)nn(C)c3s2)CC1 | -6.74% |  |
| O=C(CNS(=O)(=O)c1ccc(Br)s1)NCc1ccc2c(c1)OCO2 | 6.92% |  |
| CCOc1ccc(S(=O)(=O)n2ccnc2)c2ccccc12 | -4.92% |  |
| Cn1cccc1Cc1nnc(SCC(=O)NCCc2ccccc2)n1-c1ccc(F)cc1 | 3.88% |  |
| Cc1ccc(Cc2cncc(O)c2)cc1S(=O)(=O)O | -3.12% |  |
| Cc1ccc(OCC(O)CN2CCN(CC(O)COc3ccc(C)cc3Cl)CC2)c(Cl)c1 (stereo unspecified) |  | inactive |
| Cc1cc(C(F)(F)F)nn1CC(=O)N1CCCC1 | 7.74% |  |

| Compound | activity change, negative = inhibition | Potency |
| --- | --- | --- |
| CCc1cc(=O)oc2cc(C)cc(OC(C)C(=O)O)c12 (stereo unspecified) |  | 31.6 µM (active) |
| COc1ccc(CCn2c(-c3ccco3)nc3nc4ccccc4nc32)cc1OC | -12.8% |  |
| COc1ccc(C2CC(=O)C=C(NCC3CCCO3)C2)cc1 (stereo unspecified) | -5.32% |  |
| CSCC[C@H](NC(=O)NCCc1ccc(F)cc1)C(=O)O | 7.27% |  |
| COc1ccc(-n2c(SC)nc(O)cc2=O)cc1 | 8.7% |  |
| O=c1cc(CSc2ccc(Cl)cc2)nc(N2CCOCC2)[nH]1 | 3.58% |  |
| CCCC(C(=O)N1CCOCC1)N1C(=O)C2C3C=CC(C3)C2C1=O (stereo unspecified) | 3.68% |  |
| c1cncc(CNc2ccnc(-c3ccc4c(c3)OCO4)n2)c1 |  | 20 µM (active) |
| COc1c(F)c(F)c(-c2csc(N)n2)c(F)c1F | -10.2% |  |
| O=C(C1CCCO1)N1CCC(c2nc3ccccc3[nH]2)CC1 (stereo unspecified) | -27% |  |
| COC(=O)c1cc(S(=O)(=O)NC2CCN(Cc3ccccc3)CC2)cn1C | -3.37% |  |
| CCOC(=O)c1cc(NC(=O)SCC(=O)O)c(C)nc1C | -8.8% |  |
| Cc1cc(C(F)(F)F)nn1-c1nc(-c2ccco2)cc(C(F)(F)F)n1 |  | 31.6 µM (active) |
| Oc1ccc(-c2csc(Nc3cccnc3)n2)cc1 | 3.13% |  |
| CC(Sc1nc2ccccc2c(=O)n1Cc1ccco1)C(=O)c1ccccc1 (stereo unspecified) | 7.76% |  |
| COc1ccc(C(=O)N/N=C2/C(=O)c3c(C)cc(C)cc3CC2(C)C)cc1 | 12.3% [at 11.4 µM] |  |
| Cc1cccn2c(=O)c3cc(C#N)c(=O)n(CCCN4CCOCC4)c3nc12 |  | 31.6 µM (active) |
| CN(C)CCSc1nc(N)c2c3c(sc2n1)COC(C)(C)C3 | -7.11% |  |
| CN1CCCC1CCO[C@@](C)(c1ccccc1)c1ccc(Cl)cc1 (stereo partly specified) | -1.15% |  |
